The supplement of paper PMC6555819

Columns and labels:
Assay in all cases: PBM binding z-score (relative to random genomic background probes); higher = stronger binding; sequences stand for … in GC…GCGATTGACAGCGTAGAATGAAGG
[1] = system: FXR:RXRa (NR concentration 270 nM, RXRa partner concentration 90 nM)
Procedure, shortened: (§1)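 Binding z-scores were set against random background probes. The data came from custom Agilent 4×180K protein-binding microarrays carrying double-stranded probes with 34-nt variable regions, incubated 1 h with ligand-free nuclear receptor dimers. Partner-specific antibodies detected binding, and scanned fluorescence was regression-normalized.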

[2] = system: LXRa:RXRa (NR concentration 270 nM, RXRa partner concentration 90 nM)
Procedure, shortened: as §1

[3] = system: LXRa homodimer (NR concentration 270 nM)
Procedure, shortened: as §1

[4] = system: LXRb:RXRa (NR concentration 270 nM, RXRa partner concentration 90 nM)
Procedure, shortened: as §1

[5] = system: LXRb homodimer (NR concentration 270 nM)
Procedure, shortened: as §1

[6] = system: PPARa:RXRa (NR concentration 270 nM, RXRa partner concentration 90 nM)
Procedure, shortened: as §1

[7] = system: PPARg:RXRa (NR concentration 180 nM, RXRa partner concentration 90 nM)
Procedure, shortened: as §1

[8] = system: PPARg:RXRa 270nM:90nM, anti-RXR (NR concentration 270 nM, RXRa partner concentration 90 nM)
Procedure, shortened: as §1

[9] = system: PPARg:RXRa 30nM:10nM, anti-RXR (NR concentration 30 nM, RXRa partner concentration 10 nM)
Procedure, shortened: as §1

[10] = system: PPARg:RXRa 90nM:30nM, anti-RXR (NR concentration 90 nM, RXRa partner concentration 30 nM)
Procedure, shortened: as §1

[11] = system: PPARg:RXRa DBDmut IVT, anti-RXR (DBD mutation: RXRa K156A/R161A, NR concentration 270 nM, RXRa partner concentration 90 nM)
Procedure, shortened: as §1

[12] = system: PPARg:RXRa IVT, anti-PPARg (NR concentration 270 nM, RXRa partner concentration 90 nM)
Procedure, shortened: as §1

[13] = system: PPARg DBDmut:RXRa IVT, anti-PPARg (DBD mutation: PPARg1 K132A/R137A, NR concentration 270 nM, RXRa partner concentration 90 nM)
Procedure, shortened: as §1

[14] = system: PPARg DBDmut IVT, anti-PPARg (DBD mutation: PPARg1 K132A/R137A, NR concentration 270 nM)
Procedure, shortened: as §1

[15] = system: PPARg homodimer (NR concentration 180 nM)
Procedure, shortened: as §1

[16] = system: PXR:RXRa (NR concentration 270 nM, RXRa partner concentration 90 nM)
Procedure, shortened: as §1

[17] = system: PXR homodimer (NR concentration 270 nM)
Procedure, shortened: as §1

[18] = system: RARa:RXR (NR concentration 270 nM, RXRa partner concentration 90 nM)
Procedure, shortened: as §1

[19] = system: RARa homodimer (NR concentration 270 nM)
Procedure, shortened: as §1

[20] = system: RARb:RXRa (NR concentration 270 nM, RXRa partner concentration 90 nM)
Procedure, shortened: as §1

| Sequence | PBM binding z-score [1] | PBM binding z-score [2] | PBM binding z-score [3] | PBM binding z-score [4] | PBM binding z-score [5] | PBM binding z-score [6] | PBM binding z-score [7] | PBM binding z-score [8] | PBM binding z-score [9] | PBM binding z-score [10] | PBM binding z-score [11] | PBM binding z-score [12] | PBM binding z-score [13] | PBM binding z-score [14] | PBM binding z-score [15] | PBM binding z-score [16] | PBM binding z-score [17] | PBM binding z-score [18] | PBM binding z-score [19] | PBM binding z-score [20] |
| --- | --- | --- | --- | --- | --- | --- | --- | --- | --- | --- | --- | --- | --- | --- | --- | --- | --- | --- | --- | --- |
| CCTACTGGGCCATTCAGAGGTGATTGATCATATG | -0.00465 | 0.0536 | -0.239 | -0.138 | -0.593 | 0.81 | 0.504 | 0.898 | -0.276 | 0.119 | 3.85 | 3.8 | 0.186 | -0.0997 | 0.152 | 0.147 | -0.0295 | 0.451 | 0.129 | 0.622 |
| ACTCGGAGGACAAAGGGCAGAGCTACGCCAGTGA | 0.0109 | 0.0817 | -0.605 | -0.115 | -0.71 | 1.88 | 3.1 | 4.39 | 2.2 | 4.28 | 0.11 | 0.678 | -1.42 | -1.85 | 0.364 | -0.273 | -0.407 | 0.077 | -0.16 | 2.17 |
| ATATGTAGGTTACATCCGGGTCATTCAGGCTATG | 2.66 | 4.27 | 1.82 | 3.02 | 0.76 | 4.32 | 5.92 | 5.17 | 2.54 | 4.54 | 7.56 | 7.11 | 2.58 | 1.6 | 2.15 | 3.62 | 2.13 | 3.64 | 0.928 | 2.23 |
| TCTAGTTGGTCAAAAGTCACACACTCGAAATGCG | 1.12 | 1.12 | 0.475 | 1.12 | 0.73 | 3.03 | 5.72 | 6.29 | 6.15 | 7.23 | 2.33 | 2.69 | 0.872 | 1.33 | 2 | 1.02 | 0.426 | 1.64 | 1.24 | 1.35 |
| CTCGTAAGGTCGTGCTCAGGTGAGTATACCAAAC | 3.16 | 2.44 | -0.206 | 1.97 | 0.357 | 3.48 | 0.721 | 1.85 | 0.398 | 1.07 | 0.319 | 1.17 | 0.192 | 0.162 | 1.03 | 2.23 | -0.00148 | 3.61 | -0.224 | 2.83 |
| CTCGAAGGGTCGTGCTCAGGTGAGTATACCAAAC | 2.01 | 1.45 | -0.37 | 1.52 | -0.487 | 2.89 | 0.441 | 1.12 | -0.0599 | 0.72 | -0.253 | 0.525 | -0.515 | 0.0417 | 0.506 | 1.37 | -0.509 | 2.56 | -0.561 | 2.31 |
